From ChEMBL document CHEMBL3988442, “University of Dundee, Small-Polar-MMV Screening Library” (2021)
The whole screen tested about 66,000 compounds, of which about 960 (1.5%) showed an effect of 50% or more. Shown is part of a subset that was picked to be rich in strong results.

Test system: Trypanosoma brucei
Experiment: Trypanosoma brucei 72 hour study
Type: functional, organism-based
Parameters: scale not given: in the data most compounds retested in dose-response had high values

O=C(O)C(F)(F)F.O=C(O)C(F)(F)F.O=C(c1cccnc1)N1CCn2nnc(COc3ccccn3)c2C1
Percent Effect (30 µM, 30.03 µM): 20.03%

Cc1csc2nc3n(c(=O)c12)CCN(Cc1ccccn1)CC3.Cl
Percent Effect (30.3 µM, […]): -40.83%

O=C(O)C(F)(F)F.c1ccc2c(c1)N(CC1CCOC1)CC21CCN(c2cnccn2)CC1 (stereo unspecified)
Percent Effect (30.3 µM, […]): 99.95%

Cc1nc(C2(O)CCCNCC2)sc1CCOc1ccc(Cl)cc1.Cl (stereo unspecified)
Percent Effect (30.3 µM, […]): 101.5%

CC(C)c1nccc(CN(C)Cc2cnn(-c3ccccc3)c2)n1
Percent Effect (30 µM, 30.03 µM): 6.527%

CCCS(=O)(=O)N1C[C@@H](c2ccccc2)[C@@]2(CCNC2=O)C1
Percent Effect (30.3 µM, […]): -54.35%

Cc1cnc(N)c(C(=O)C2CCN(C(=O)c3ccccc3F)CC2)c1
Percent Effect (30 µM, 30.03 µM): 31.22%

O=C(c1ccc[nH]1)N1CCn2cc(Cn3cncn3)nc2C1
Percent Effect (30 µM, 30.03 µM): -19.87%

O=C(O)C(F)(F)F.O=C(c1ncccn1)N1C[C@H]2CCC[C@@]2(COc2ccccn2)C1
Percent Effect (30 µM, 30.03 µM): 19.9%

CC[C@H](C)[C@H](N)C(=O)N1CC(=O)c2sc(Nc3ccc(F)cc3)nc2C1
Percent Effect (30.3 µM, […]): 54.3%

COc1cc(N2CCC3(CCCN(Cc4ccccn4)C3)C2)ncn1.O=C(O)C(F)(F)F (stereo unspecified)
Percent Effect (30.3 µM, […]): -81.3%

CCn1ccnc1C1CCN(Cc2cccc(C)n2)CC1
Percent Effect (30 µM, 30.03 µM): -34.54%

O=C(O)C(F)(F)F.O=C(c1cnoc1)N1CCC[C@]2(C[C@@H](Oc3ccccn3)CO2)C1
Percent Effect (30 µM, 30.03 µM): -14.73%

O=C(Nc1cccnc1)[C@@H]1CCO[C@@H]2CCN(Cc3cccnc3)C[C@@H]21.O=C(O)C(F)(F)F.O=C(O)C(F)(F)F.O=C(O)C(F)(F)F
Percent Effect (30 µM, 30.03 µM): -27.43%

Cc1nc(C2(O)CCCNCC2)sc1CCOc1ccccc1F.Cl (stereo unspecified)
Percent Effect (30.3 µM, […]): 74.4%

CCC1(O)CCCN(c2ncnc3c2c(C)nn3C)C1 (stereo unspecified)
Percent Effect (30 µM, 30.03 µM): 27.55%

Cl.Cn1ccnc1CNC(=O)c1cncc(C2CCNCC2)n1
Percent Effect (30.3 µM, […]): -8.849%

Cn1cc(CN2CCC(F)(F)C3(CCN(c4ccccn4)C3)C2)cn1.O=C(O)C(F)(F)F.O=C(O)C(F)(F)F (stereo unspecified)
Percent Effect (30.3 µM, […]): -14.43%

Cc1cc(C(F)(F)F)nc(CCNC(C)Cn2ccnc2)n1 (stereo unspecified)
Percent Effect (30 µM, 30.03 µM): -48.3%

COCCNc1ccc(CC2CCCNC2)cn1.Cl (stereo unspecified)
Percent Effect (30.3 µM, […]): 0.7781%

O=C(O)C(F)(F)F.O=C([C@@H]1CCO[C@@H]2CCN(CC3CCOCC3)C[C@H]21)N1CCCO1
Percent Effect (30 µM, 30.03 µM): -11.19%

Cc1nc(N)c2ccc(C3CCCCN3)nc2n1.Cl (stereo unspecified)
Percent Effect (30.3 µM, […]): -17.89%

COCCNC(=O)[C@H]1C[C@@H]2CCN(c3ncccn3)C[C@H]2O1.O=C(O)C(F)(F)F
Percent Effect (30.3 µM, […]): -89.35%

O=C(Cn1c(=O)oc2ccccc21)NCC1(O)CCc2ccccc2C1 (stereo unspecified)
Percent Effect (30 µM, 30.03 µM): -11.94%

O=C(O)C(F)(F)F.O=C1N(CC2CC2)CCC12CCN(c1ncccn1)CC2
Percent Effect (30.3 µM, […]): -19.41%

c1ccc(-c2nc3c(c(NCc4nnc5n4CCC5)n2)CCNC3)cc1
Percent Effect (30.3 µM, […]): 7.408%

Cc1nnc(N2CC[C@@H](OCC3CC3)[C@@H](Cc3ccccc3)C2)s1.O=C(O)C(F)(F)F
Percent Effect (30.3 µM, […]): 100.5%

CC(N)C(=O)N1CCC(Oc2cccc(C(F)(F)F)c2)CC1 (stereo unspecified)
Percent Effect (30.3 µM, […]): 98.32%

Cc1cccc(CN(Cc2ccc(C)o2)C2CC(C)(C)NC(C)(C)C2)n1.O=C(O)CC(O)(CC(=O)O)C(=O)O
Percent Effect (30.3 µM, […]): 14.76%

O=C(NCC1CC1)[C@@H]1CC[C@@H]2[C@@H](CCN2Cc2ccco2)O1.O=C(O)C(F)(F)F
Percent Effect (30.3 µM, […]): -31.37%

CN1CC2(CCN(C(=O)c3cccnc3)CC2)c2cccc(F)c21.Cl
Percent Effect (30.3 µM, […]): -15.84%

CSc1ccc(-c2nc(CN3CCC(CN)C3)c(C)o2)cc1 (stereo unspecified)
Percent Effect (30 µM, 30.03 µM): 56.38%

CN(c1ncc(C(=O)Nc2ccccc2)c(N)n1)C1CCCCC1
Percent Effect (30.3 µM, […]): 1.024%

CC(C)N1CCC(c2n[nH]cc2-c2ccnc(N)c2)C1 (stereo unspecified)
Percent Effect (30.3 µM, […]): 2.3%

Cc1ccc(N2CC[C@H](OCC3CC3)[C@@H]2Cc2cnn(C)c2)nn1
Percent Effect (30 µM, 30.03 µM): 51.55%

COC1CCN(C(=O)Cc2csc(-c3ccccc3)n2)CC1
Percent Effect (30.3 µM, […]): 99.67%

CCCc1cc(C(=O)N2C[C@H]3CC=C(C)C[C@H]3C2)ccn1
Percent Effect (30.3 µM, […]): 56.41%

Cn1cc(-c2ncc(C(=O)NCCCn3ccccc3=O)s2)cn1
Percent Effect (30 µM, 30.03 µM): 73.43%

COc1ccc2c(c1)nc1n2[C@@H](CNC(=O)c2cccnc2)COC1
Percent Effect (30.3 µM, […]): -10.65%

Cc1cnn(C2CN(Cc3nnc(C4CC4)o3)C2)c1
Percent Effect (30.3 µM, […]): 93.44%

COc1ccc(-c2cc(CN)nc3ccnn23)cc1.Cl
Percent Effect (30.3 µM, […]): -10.95%

O[C@@H]1CN(c2cnc3ccccc3n2)CC[C@H]1c1ccc2c(c1)OCO2
Percent Effect (30 µM, 30.03 µM): -17.33%

CC1c2ncc(Cn3cccn3)n2CCN1Cc1ccc(F)cc1.O=C(O)C(F)(F)F (stereo unspecified)
Percent Effect (30.3 µM, […]): 6.386%

CCN1CCC2(C1)CN(S(=O)(=O)c1cn(C)cn1)C2.O=C(O)C(F)(F)F.O=C(O)C(F)(F)F
Percent Effect (30.3 µM, […]): -6.671%

COc1cccc(CNC2CCc3ccc(C)cc32)n1 (stereo unspecified)
Percent Effect (30 µM, 30.03 µM): 102.5%

COc1cc(N2CCO[C@H]3[C@@H](Oc4cccnc4)CC[C@@H]32)ncn1.O=C(O)C(F)(F)F.O=C(O)C(F)(F)F
Percent Effect (30 µM, 30.03 µM): -15.67%

Cc1cccc(CN(Cc2cccnc2)C2CC(C)(C)NC(C)(C)C2)n1.O=C(O)CC(O)(CC(=O)O)C(=O)O
Percent Effect (30.3 µM, […]): -21.3%

CCN1C(=O)CC[C@]12CC[C@@H](NC(=O)c1cnccn1)CC2
Percent Effect (30.3 µM, […]): -18.7%

CCCC(=O)N(CCN1CCOCC1)c1nc2c(OC)ccc(C)c2s1.Cl
Percent Effect (30.3 µM, […]): 13.57%

Cc1occc1C(=O)NCC(=O)N(C)CCCOc1ccccc1
Percent Effect (30 µM, 30.03 µM): -44.45%

Cc1cc(C(=O)N2CCc3nc(C4CCCN4)ncc3C2)cs1.Cl (stereo unspecified)
Percent Effect (30.3 µM, […]): -23.19%

CSCc1cc(F)ccc1CNC(=O)N1CCC(CO)CC1
Percent Effect (30 µM, 30.03 µM): -59.11%

Cc1ccc(C)c(NC(=O)c2cc(S(=O)(=O)N3CCSCC3)c[nH]2)c1
Percent Effect (30 µM, 30.03 µM): 69.72%

CC(C)c1n[nH]c(C2CN(C(=O)Cn3ccccc3=O)CCO2)n1 (stereo unspecified)
Percent Effect (30.3 µM, […]): 9.582%

CCN1CCN(c2ccccc2NC(=O)NCc2ccon2)CC1
Percent Effect (30.3 µM, […]): -63.99%

CCNC(=O)[C@@H]1C[C@H](N)CN1Cc1ccc(-c2cc[nH]n2)o1
Percent Effect (30.3 µM, […]): -17.36%

CCN1CCCC(O)(c2nc(C)c(CCOc3ccc(F)cc3)s2)CC1 (stereo unspecified)
Percent Effect (30.3 µM, […]): -11.99%

CN(C)CCn1c([C@@H]2CCCO2)cc2cccnc21.Cl
Percent Effect (30.3 µM, […]): -17.47%

Cc1cc(C2CCCN2Cc2ccn(C)c(=O)c2)on1 (stereo unspecified)
Percent Effect (30.3 µM, […]): 6.831%

CC(C)(C)c1nc(CC(=O)NC2CCN(C3CC3)C2)cs1 (stereo unspecified)
Percent Effect (30.3 µM, […]): 99.7%

CNC(=O)CN1CC[C@H]2CN(C(=O)c3ccoc3)C[C@H]2C1.O=C(O)C(F)(F)F
Percent Effect (30.3 µM, […]): -45.09%

CN(Cc1ccco1)[C@@H]1CN(Cc2ccsc2)C[C@@H]2CCCO[C@@H]21.O=C(O)C(F)(F)F.O=C(O)C(F)(F)F
Percent Effect (30 µM, 30.03 µM): 27.39%

CNC(=O)CN1CC[C@H]2CN(C(=O)c3ccccc3C)C[C@H]2C1.O=C(O)C(F)(F)F
Percent Effect (30.3 µM, […]): -31.13%

CC(C)c1noc(CCNC(=O)NCC2COc3ccccc3O2)n1 (stereo unspecified)
Percent Effect (30 µM, 30.03 µM): -35.89%

Cc1cc(NC(C)c2n[nH]c(C)n2)n2nc(C)c(C)c2n1 (stereo unspecified)
Percent Effect (30 µM, 30.03 µM): -65.68%

CCNc1ccnc(N2Cc3cnc(CC(C)C)nc3C2)n1
Percent Effect (30 µM, 30.03 µM): 7.855%

Cc1nccn1CCC1CCNCC1.Cl.Cl
Percent Effect (30.3 µM, […]): -19.74%

COC1COC2(CCN(Cc3ccccc3C)CC2)C1.O=C(O)C(F)(F)F (stereo unspecified)
Percent Effect (30 µM, 30.03 µM): -3.278%

Cc1nc(CN2CCCC(NCc3ccsc3)C2)no1 (stereo unspecified)
Percent Effect (30 µM, 30.03 µM): -22.48%

Cc1nc(CCNC2CCN(Cc3ccccc3)C2)sc1C (stereo unspecified)
Percent Effect (30.3 µM, […]): -17.04%

Cc1nc(CN2CCCC(NCc3csc(C(C)(C)C)n3)C2)no1 (stereo unspecified)
Percent Effect (30.3 µM, […]): 71.04%
Percent Effect (10 mM, 10 mM as filed; unlikely as a test dose): -25.98%

Cc1nc(CN2CCCC(NCc3cccc4ccccc34)C2)no1 (stereo unspecified)
Percent Effect (30.3 µM, […]): -31.57%
Percent Effect (10 mM, 10 mM as filed; unlikely as a test dose): -42.23%

Cc1nc(CNC2CCN(Cc3ccccc3)C2)sc1C (stereo unspecified)
Percent Effect (30.3 µM, […]): 100.1%

CCc1csc(CNC2CCN(Cc3ccccc3)C2)n1 (stereo unspecified)
Percent Effect (30.3 µM, […]): -9.701%

Cc1nc(CN2CCCC(NCc3ccc(Cl)s3)C2)no1 (stereo unspecified)
Percent Effect (30.3 µM, […]): -4.21%
Percent Effect (10 mM, 10 mM as filed; unlikely as a test dose): -21.78%

Cc1nc(CN2CCCC(NCc3nc4ccccc4s3)C2)no1 (stereo unspecified)
Percent Effect (30.3 µM, […]): 74.19%
Percent Effect (10 mM, 10 mM as filed; unlikely as a test dose): 66.41%

Cc1nc(CN2CCCC(NCc3cnc(C(C)(C)C)s3)C2)no1 (stereo unspecified)
Percent Effect (30.3 µM, […]): -11.81%

Nc1cc(N2CCCC(CO)(Cc3ccccc3F)C2)nc(N)n1 (stereo unspecified)
Percent Effect (30 µM, 30.03 µM): 15.39%

CCn1nc2c(cc1=O)CN(Cc1coc(-c3ccccc3)n1)CC2
Percent Effect (30.3 µM, […]): 3.49%

CCOCC(=O)N1CCC2(CC1)COCCN2CCN(C)C.O=C(O)C(F)(F)F.O=C(O)C(F)(F)F
Percent Effect (30.3 µM, […]): -7.88%

CCCNC(c1ccc(F)cc1)c1cccnc1.Cl.Cl (stereo unspecified)
Percent Effect (30 µM, 30.03 µM): -17.83%

CN(C)C(=O)c1ccc(C2CCCNC2)nc1.Cl.Cl (stereo unspecified)
Percent Effect (30.3 µM, […]): -34.47%

Cl.c1nc(CCC2CCCN2)cc(N2CCCCCC2)n1 (stereo unspecified)
Percent Effect (30.3 µM, […]): -0.6472%

CCN1CCC(CNC(=O)Nc2cccnc2OC)CC1
Percent Effect (30.3 µM, […]): 3.244%

COc1ncccc1NC(=O)NCC1CC1
Percent Effect (30.3 µM, […]): 14.51%

COc1ncccc1NC(=O)NCC1CCS(=O)(=O)C1 (stereo unspecified)
Percent Effect (30 µM, 30.03 µM): 51.37%

CCOc1ccc(C(=O)N2CCCC(n3nc(C)nc3C)C2)cc1 (stereo unspecified)
Percent Effect (10 µM): -77.91%

Cc1nnc(N2CCCC3(CN(c4ccccn4)CCO3)C2)o1.O=C(O)C(F)(F)F (stereo unspecified)
Percent Effect (30.3 µM, […]): 1.863%

Cc1cc(NCc2cc(C)oc2C(F)(F)F)n2nc(C)cc2n1
Percent Effect (30 µM, 30.03 µM): 27.35%

COc1ccccc1C1(CNc2ccnc(C(=O)N(C)C)c2)CC1
Percent Effect (30 µM, 30.03 µM): 98.99%

COc1ccccc1C1(CNc2ccc(C(=O)N(C)C)cn2)CC1
Percent Effect (30 µM, 30.03 µM): -17.01%

COc1ccccc1C1(CNc2cc(C(=O)N(C)C)ccn2)CC1
Percent Effect (30 µM, 30.03 µM): -21.75%
